{
  "source": "PubChem BioAssay (Tox21)",
  "note": "Values joined by “and” are separate entries in the source; they are usually repeats but may differ in a detail not shown here. Equal values may be shown once. Records with an inconclusive call do not appear. The source holds several records for some structures; these can differ, active in one and inactive in another. Active and inactive are the calls of the source. Calls come from the whole dose curve; as a rule, active = well fitted inhibition curve with a large enough effect in the repeat runs; inconclusive = weak or mixed curves; inactive = no such curve, though single readings can be large or run the other way. % is set by controls: 0 for no effect and ±100 for the full control effect; potency is the fitted concentration of half-maximal effect.",
  "data": [
    {"target": "Cytochrome P450 2D6 (Homo sapiens) (UniProt P10635)", "sequence (P10635 whole entry, looked up)": "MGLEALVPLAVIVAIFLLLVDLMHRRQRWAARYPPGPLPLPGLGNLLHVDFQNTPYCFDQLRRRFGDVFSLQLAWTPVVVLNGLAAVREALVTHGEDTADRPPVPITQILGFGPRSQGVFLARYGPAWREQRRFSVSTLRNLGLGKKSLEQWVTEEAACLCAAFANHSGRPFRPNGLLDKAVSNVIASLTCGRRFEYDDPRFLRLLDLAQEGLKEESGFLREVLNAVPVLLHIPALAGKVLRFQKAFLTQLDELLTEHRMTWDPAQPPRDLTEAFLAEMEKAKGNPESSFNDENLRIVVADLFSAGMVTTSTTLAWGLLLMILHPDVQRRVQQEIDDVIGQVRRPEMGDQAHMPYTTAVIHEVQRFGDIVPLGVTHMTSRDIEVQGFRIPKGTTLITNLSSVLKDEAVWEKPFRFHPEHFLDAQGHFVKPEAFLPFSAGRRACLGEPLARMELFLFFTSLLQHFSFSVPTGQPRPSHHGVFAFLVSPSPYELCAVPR", "assay": "Cytochrome P450 Family 2 Subfamily D Member 6 (CYP2D6) small molecule antagonists: luciferase reporter qHTS assay (AID 1671196); note: nearly all actives have a fitted effect of over 50% in size", "conditions": "P450-Glo CYP2D6 enzyme assay, luciferin luminescence, 1 h; series mostly up to 115 µM; activity change, negative = inhibition: at the top concentration", "summary_of_the_method": "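Room-temperature luminescent CYP2D6 activity assay: compound preincubated 10 min with enzyme–substrate mix, NADPH-initiated reaction 1 h, detection reagent 20 min before reading.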", "values": [
      {"smiles": "CN1CCN(CCC(=O)N2c3ccccc3Sc3ccc(C(F)(F)F)cc32)CC1", "Potency": "0.155 µM (active)"},
      {"smiles": "CCCCCCCCCCCC[N+](C)(C)CCCCCCCCCCCC", "Potency": "20 µM (active)"},
      {"smiles": "CCCCCCCCCCCC(=O)NCCCN(C)C", "Potency": "12.6 µM (active)"},
      {"smiles": "CN1CCC(Nc2ncc3ncnc(Nc4ccc(F)c(Cl)c4)c3n2)CC1", "Potency": "6.92 µM (active)"},
      {"smiles": "CC(C)(C)C(=O)OCOC(=O)C1N2C(=O)CC2S(=O)(=O)C1(C)C", "note": "(stereo not drawn)", "activity change, negative = inhibition": "2.13% [at 53 µM] (inactive)"},
      {"smiles": "CNCc1cc(F)ccc1Oc1ccc(Cl)c(Cl)c1", "Potency": "1.78 µM (active)"},
      {"smiles": "CCCCCOC(=O)CCCC", "activity change, negative = inhibition": "1.8% (inactive)"},
      {"smiles": "COc1ccc(C(=O)/C(Br)=C\\C(=O)O)cc1", "Potency": "63.3 µM (active)"},
      {"smiles": "COc1cc(-c2nc(NC(=O)c3cc4cc(C)cc(C)c4n3CC(=O)O)sc2CCC2CCCCC2)c(OC)cc1Cl", "activity change, negative = inhibition": "0.0022% (inactive)"},
      {"smiles": "O=S1(=O)CC(Cl)(Cl)C(Cl)(Cl)C1", "activity change, negative = inhibition": "42.9% (inactive)"},
      {"smiles": "O=C1c2ccccc2Cc2ccccc21", "activity change, negative = inhibition": "-17.5% (inactive)"},
      {"smiles": "Oc1ccc(C2(c3ccc(O)cc3)CC3CC2C2CCCC32)cc1", "note": "(stereo not drawn)", "activity change, negative = inhibition": "-19.2% (inactive)"},
      {"smiles": "C[C@H](CCC(=O)O)[C@H]1CC[C@H]2[C@@H]3CC[C@@H]4C[C@H](O)CC[C@]4(C)[C@H]3CC[C@]12C", "Potency": "inactive and 35.6 µM (active)"},
      {"smiles": "CCCCCCCCCCCCCCCC[N+](C)(C)CCN(Cc1ccc(OC)cc1)c1ncccn1", "Potency": "15.5 µM (active)"},
      {"smiles": "NNc1nc(-c2ccc([N+](=O)[O-])cc2)cs1", "Potency": "14.2 µM (active)"},
      {"smiles": "CC1=C(/C=C/C(C)=C/C=C/C(C)=C/C=O)C(C)(C)CCC1", "Potency": "63 µM (active)"},
      {"smiles": "O=C(Oc1cccc2cccnc12)c1ccccc1", "activity change, negative = inhibition": "-5.91% [at 53 µM] (inactive)"},
      {"smiles": "CCC(N)(CO)CO", "activity change, negative = inhibition": "-2.71% (inactive)"},
      {"smiles": "O=c1[nH]sc2ccccc12", "activity change, negative = inhibition": "9.39% (inactive)"},
      {"smiles": "CCc1cc(SCc2sc(-c3ccc(C(F)(F)F)cc3)nc2CN2CCN(c3ccc(OC)cc3)CC2)ccc1OCC(=O)O", "activity change, negative = inhibition": "-17.6% (inactive)"},
      {"smiles": "N#CC1(c2ccc(F)cc2)CCC(=O)CC1", "activity change, negative = inhibition": "-0.378% [at 53 µM] (inactive)"},
      {"smiles": "Nc1ccc(N)c2ccccc12", "Potency": "3.99 µM (active)"},
      {"smiles": "O=C(O)c1cc(O)c2c(c1)C(=O)c1cccc(O)c1C2=O", "activity change, negative = inhibition": "-8.3% (inactive)"},
      {"smiles": "CC1(C)CCC(C)(C)c2cc(C(=O)Nc3ccc(C(=O)O)cc3)ccc21", "activity change, negative = inhibition": "-1.25% (inactive)"},
      {"smiles": "Nc1ccc2cc(S(=O)(=O)O)cc(O)c2c1N=Nc1ccccc1C(F)(F)F", "activity change, negative = inhibition": "-22.5% (inactive)"},
      {"smiles": "CC(=O)OCC(C)OC(C)=O", "note": "(stereo not drawn)", "activity change, negative = inhibition": "-12.9% (inactive)"},
      {"smiles": "CC(C)CCCCCCCCCCCCCCC(=O)O", "activity change, negative = inhibition": "0.789% (inactive)"},
      {"smiles": "Cc1cc2c(cc1C(F)(F)F)N(C(=O)Nc1ccc(Oc3cccnc3C)nc1)CC2", "Potency": "22.8 µM (active)"},
      {"smiles": "Cc1nc(-c2ccc3c(c2)CCN(CCC2CCC(NC(=O)/C=C/c4ccc(F)cc4)CC2)CC3)no1", "note": "(stereo not drawn)", "activity change, negative = inhibition": "-14.1% [at 53 µM] (inactive)"}
    ]},
    {"target": "Cytochrome P450 2C19 (Homo sapiens) (UniProt P33261)", "sequence (P33261 whole entry, looked up)": "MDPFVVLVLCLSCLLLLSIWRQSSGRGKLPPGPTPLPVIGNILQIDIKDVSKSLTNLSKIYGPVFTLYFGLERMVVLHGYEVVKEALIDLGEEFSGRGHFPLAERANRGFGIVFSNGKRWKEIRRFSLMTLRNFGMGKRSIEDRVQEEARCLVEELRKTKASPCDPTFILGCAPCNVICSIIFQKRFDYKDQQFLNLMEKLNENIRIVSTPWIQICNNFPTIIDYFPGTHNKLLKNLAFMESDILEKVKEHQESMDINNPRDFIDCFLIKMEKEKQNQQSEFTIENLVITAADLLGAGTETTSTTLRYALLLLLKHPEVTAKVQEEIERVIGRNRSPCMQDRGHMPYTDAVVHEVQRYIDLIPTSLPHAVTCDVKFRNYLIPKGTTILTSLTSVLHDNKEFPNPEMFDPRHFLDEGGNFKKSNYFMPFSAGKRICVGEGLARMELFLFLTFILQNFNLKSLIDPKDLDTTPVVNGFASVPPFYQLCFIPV", "assay": "Cytochrome P450 Family 2 Subfamily C Member 19 (CYP2C19) small molecule antagonists: luciferase reporter qHTS assay (AID 1671197); note: nearly all actives have a fitted effect of over 65% in size", "conditions": "P450-Glo CYP2C19 enzyme, luciferin luminescence, 1 h; series mostly up to 52.9 µM; activity change, negative = inhibition: at the top concentration", "summary_of_the_method": "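First, compounds are pinned into enzyme-substrate mix and held 10 min at room temperature. Second, NADPH regeneration solution is added and plates incubate 1 h at 37C. Third, detection reagent is added and luminescence read after 20 min.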", "values": [
      {"smiles": "CCCCCCCCCCCC[N+](C)(C)CCCCCCCCCCCC", "Potency": "35.6 µM (active)"},
      {"smiles": "CCCCCCCCCCCC(=O)NCCCN(C)C", "Potency": "20 µM (active)"},
      {"smiles": "CN1CCC(Nc2ncc3ncnc(Nc4ccc(F)c(Cl)c4)c3n2)CC1", "activity change, negative = inhibition": "11.7% (inactive)"},
      {"smiles": "CC(C)(C)C(=O)OCOC(=O)C1N2C(=O)CC2S(=O)(=O)C1(C)C", "note": "(stereo not drawn)", "activity change, negative = inhibition": "-2.16% (inactive)"},
      {"smiles": "CNCc1cc(F)ccc1Oc1ccc(Cl)c(Cl)c1", "Potency": "2.52 µM (active)"},
      {"smiles": "CCCCCOC(=O)CCCC", "activity change, negative = inhibition": "-11.2% [at 115 µM] (inactive)"},
      {"smiles": "COc1ccc(C(=O)/C(Br)=C\\C(=O)O)cc1", "Potency": "35.6 µM (active)"},
      {"smiles": "O=c1c(-c2ccccc2)c1-c1ccccc1", "Potency": "7.76 µM (active)"},
      {"smiles": "O=S1(=O)CC(Cl)(Cl)C(Cl)(Cl)C1", "Potency": "35.6 µM (active)"},
      {"smiles": "O=C1c2ccccc2Cc2ccccc21", "Potency": "9.01 µM (active)"},
      {"smiles": "Oc1ccc(C2(c3ccc(O)cc3)CC3CC2C2CCCC32)cc1", "note": "(stereo not drawn)", "Potency": "30.5 µM (active)"},
      {"smiles": "NNc1nc(-c2ccc([N+](=O)[O-])cc2)cs1", "Potency": "5.03 µM (active)"},
      {"smiles": "CC1=C(/C=C/C(C)=C/C=C/C(C)=C/C=O)C(C)(C)CCC1", "Potency": "39.7 µM (active)"},
      {"smiles": "O=C(Oc1cccc2cccnc12)c1ccccc1", "activity change, negative = inhibition": "11.5% (inactive)"},
      {"smiles": "CCC(N)(CO)CO", "activity change, negative = inhibition": "8.92% [at 115 µM] (inactive)"},
      {"smiles": "O=c1[nH]sc2ccccc12", "activity change, negative = inhibition": "-1.74% [at 115 µM] (inactive)"},
      {"smiles": "COC(=O)c1cc(Cl)ccc1OC", "activity change, negative = inhibition": "-3.92% (inactive)"},
      {"smiles": "O=[N+]([O-])c1ccccc1Nc1ccccc1", "Potency": "19.9 µM (active)"},
      {"smiles": "NC(=O)N1C(=O)C(C(=O)c2cc(Cl)cs2)c2cc(F)c(Cl)cc21", "note": "(stereo not drawn)", "Potency": "79.6 µM (active)"},
      {"smiles": "CCCN(CCC)c1c([N+](=O)[O-])cc(C(F)(F)F)c(N)c1[N+](=O)[O-]", "Potency": "2 µM (active)"},
      {"smiles": "CC1=C(C(=O)OC(C)C)C(c2cccc([N+](=O)[O-])c2)C(C(=O)OC2CN(C(c3ccccc3)c3ccccc3)C2)=C(N)N1", "note": "(stereo not drawn)", "Potency": "1.74 µM (active)"},
      {"smiles": "Nc1ccc(N)c2ccccc12", "Potency": "3.17 µM (active)"},
      {"smiles": "O=C(O)c1cc(O)c2c(c1)C(=O)c1cccc(O)c1C2=O", "activity change, negative = inhibition": "-6.75% [at 115 µM] (inactive)"},
      {"smiles": "CC1(C)CCC(C)(C)c2cc(C(=O)Nc3ccc(C(=O)O)cc3)ccc21", "activity change, negative = inhibition": "-12.8% [at 115 µM] (inactive)"},
      {"smiles": "Nc1ccc2cc(S(=O)(=O)O)cc(O)c2c1N=Nc1ccccc1C(F)(F)F", "Potency": "79.6 µM (active)"},
      {"smiles": "CC(=O)OCC(C)OC(C)=O", "note": "(stereo not drawn)", "activity change, negative = inhibition": "8.14% [at 115 µM] (inactive)"},
      {"smiles": "CC(C)CCCCCCCCCCCCCCC(=O)O", "activity change, negative = inhibition": "11.5% [at 115 µM] (inactive)"},
      {"smiles": "Cc1cc2c(cc1C(F)(F)F)N(C(=O)Nc1ccc(Oc3cccnc3C)nc1)CC2", "Potency": "28.7 µM (active)"},
      {"smiles": "Cc1nc(-c2ccc3c(c2)CCN(CCC2CCC(NC(=O)/C=C/c4ccc(F)cc4)CC2)CC3)no1", "note": "(stereo not drawn)", "activity change, negative = inhibition": "-5.02% (inactive)"}
    ]}
  ]
}
